# Measurements: ChEMBL document CHEMBL3988442, “University of Dundee, Small-Polar-MMV Screening Library” (2021)
# For part of these data: Entries with a potency or affinity are not part of this list.
# Key:
# Parameters in all cases: scale not given: direction of the effect not stated beside the values
# [1] = target: Protein translocase subunit SecA (Escherichia coli (strain K12)) (UniProt P10408); experiment: Assay to Identify E. coli SecA ATPase Inhibitors; assay type: functional; conditions: 30 µM
# [2] = target: T1, Ubiquitin-activating enzyme e1, putative (Leishmania donovani (strain BPK282A1)) (UniProt E9BSI1); experiment: Leishmania donovani Ubiquitin Activating Enzyme (LdE1); assay type: functional; conditions: 30 µM
# T1 sequence (whole entry): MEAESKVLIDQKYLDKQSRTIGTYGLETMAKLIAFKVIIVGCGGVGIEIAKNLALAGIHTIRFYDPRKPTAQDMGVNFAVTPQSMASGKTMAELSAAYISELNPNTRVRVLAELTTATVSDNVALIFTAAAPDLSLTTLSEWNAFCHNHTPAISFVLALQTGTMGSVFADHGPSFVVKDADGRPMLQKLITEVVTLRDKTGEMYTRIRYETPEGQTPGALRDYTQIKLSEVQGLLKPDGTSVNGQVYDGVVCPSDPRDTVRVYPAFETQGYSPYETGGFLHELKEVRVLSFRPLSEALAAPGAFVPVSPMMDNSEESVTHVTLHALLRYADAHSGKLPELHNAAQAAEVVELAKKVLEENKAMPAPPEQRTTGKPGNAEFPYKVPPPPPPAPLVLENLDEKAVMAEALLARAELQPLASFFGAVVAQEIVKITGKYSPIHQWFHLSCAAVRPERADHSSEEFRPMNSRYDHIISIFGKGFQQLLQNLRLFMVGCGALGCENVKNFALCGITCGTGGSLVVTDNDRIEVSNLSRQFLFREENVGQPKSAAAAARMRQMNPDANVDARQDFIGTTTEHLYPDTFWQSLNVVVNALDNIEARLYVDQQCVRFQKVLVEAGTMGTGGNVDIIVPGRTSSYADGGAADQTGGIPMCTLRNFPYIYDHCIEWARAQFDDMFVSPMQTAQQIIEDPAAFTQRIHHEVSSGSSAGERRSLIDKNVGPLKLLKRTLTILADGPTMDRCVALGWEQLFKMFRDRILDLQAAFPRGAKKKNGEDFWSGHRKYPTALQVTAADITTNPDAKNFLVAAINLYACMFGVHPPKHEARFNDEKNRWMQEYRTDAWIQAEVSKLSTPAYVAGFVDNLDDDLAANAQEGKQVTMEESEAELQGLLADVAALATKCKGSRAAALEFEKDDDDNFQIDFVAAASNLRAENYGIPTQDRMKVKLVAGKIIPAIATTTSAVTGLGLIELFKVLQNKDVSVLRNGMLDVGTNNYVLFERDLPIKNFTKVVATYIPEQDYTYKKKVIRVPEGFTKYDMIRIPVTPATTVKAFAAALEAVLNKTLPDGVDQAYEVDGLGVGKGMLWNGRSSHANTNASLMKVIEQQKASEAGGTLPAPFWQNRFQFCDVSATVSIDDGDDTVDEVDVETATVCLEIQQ
# [3] = target: T2, Aspartate--tRNA(Asp/Asn) ligase (Mycobacterium tuberculosis (strain ATCC 25618 / H37Rv)) (UniProt P9WFW3); experiment: Assay for Asp RNA synthetase-1 from Mycobacterium tuberculosis; assay type: functional; conditions: 30 µM; also: in the data most compounds retested in dose-response had high values
# T2 sequence (whole entry): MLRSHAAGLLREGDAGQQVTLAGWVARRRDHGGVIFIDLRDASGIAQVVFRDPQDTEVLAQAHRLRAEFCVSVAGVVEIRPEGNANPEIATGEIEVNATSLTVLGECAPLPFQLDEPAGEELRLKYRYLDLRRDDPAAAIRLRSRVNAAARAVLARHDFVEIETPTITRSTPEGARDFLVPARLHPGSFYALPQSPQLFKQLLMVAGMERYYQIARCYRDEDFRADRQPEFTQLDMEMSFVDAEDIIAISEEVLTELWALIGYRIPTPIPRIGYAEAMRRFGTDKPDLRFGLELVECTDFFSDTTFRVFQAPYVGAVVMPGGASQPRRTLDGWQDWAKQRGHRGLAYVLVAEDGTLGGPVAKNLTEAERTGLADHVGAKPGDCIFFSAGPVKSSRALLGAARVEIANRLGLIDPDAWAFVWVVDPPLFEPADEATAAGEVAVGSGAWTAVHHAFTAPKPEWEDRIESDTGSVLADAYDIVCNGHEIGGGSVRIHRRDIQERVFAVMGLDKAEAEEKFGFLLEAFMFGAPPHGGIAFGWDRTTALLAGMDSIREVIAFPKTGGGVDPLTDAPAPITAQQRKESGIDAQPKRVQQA
# [4] = target: AMP-activated protein kinase, AMPK (Homo sapiens) (UniProt P54646+O43741+P54619+Q9UGJ0+Q9Y478+Q13131+Q9UGI9); experiment: AMP-dependent Kinase enzyme assay. An in vitro enzyme assay that detects ADP turnover that is directly proportional to AMPK activity. This uses naive AMPK that is activated during the assay with MK-8722; assay type: functional; conditions: 30 µM
# [5] = target: Sialic acid-binding Ig-like lectin 9 (Homo sapiens) (UniProt Q9Y336); experiment: Hs-Siglec9 ALPHAscreen SOP 20170721; conditions: 10 µM
# Trypanosoma cruzi = experiment: Trypanosoma cruzi phosphomannomutase and mannose-1-phosphate guanylyltransferase assay; assay type: functional; conditions: 10 µM
# [6] = target: T3, Arginase-2, mitochondrial (Homo sapiens) (UniProt P78540); experiment: in vitro enzyme assay to detect the production of urea directly proportional to the activity of Arginase II; assay type: functional; conditions: 33.3 µM; also: in the data most compounds retested in dose-response had high values
# T3 sequence (whole entry): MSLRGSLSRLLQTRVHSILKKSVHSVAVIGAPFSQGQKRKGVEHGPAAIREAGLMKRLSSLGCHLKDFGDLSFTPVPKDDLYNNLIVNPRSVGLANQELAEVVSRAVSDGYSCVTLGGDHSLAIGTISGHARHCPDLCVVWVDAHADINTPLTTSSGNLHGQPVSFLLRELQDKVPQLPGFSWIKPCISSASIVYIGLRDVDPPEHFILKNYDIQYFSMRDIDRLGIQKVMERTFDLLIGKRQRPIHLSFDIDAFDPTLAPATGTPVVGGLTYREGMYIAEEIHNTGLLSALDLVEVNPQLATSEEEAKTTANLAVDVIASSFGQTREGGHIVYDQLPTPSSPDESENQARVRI
# [7] = target: T4, Proteasome subunit beta (Trypanosoma cruzi) (UniProt O96673); experiment: Trypanosoma cruzi proteasome chymotrypsin-like activity (TcProtChymo) assay.; also: in the data most compounds retested in dose-response had high values; assay type: functional; conditions: 9.37 µM
# T4 sequence (whole entry): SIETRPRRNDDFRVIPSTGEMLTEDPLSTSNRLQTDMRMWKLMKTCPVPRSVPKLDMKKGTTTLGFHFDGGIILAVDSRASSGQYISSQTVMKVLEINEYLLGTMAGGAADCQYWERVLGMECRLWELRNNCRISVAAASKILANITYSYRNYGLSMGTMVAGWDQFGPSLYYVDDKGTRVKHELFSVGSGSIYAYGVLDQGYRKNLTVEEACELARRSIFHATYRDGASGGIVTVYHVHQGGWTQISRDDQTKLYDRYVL
# Homo sapiens = species on record: Homo sapiens; experiment: To identify inhibition of the IFN signalling (Jak-Stat) pathway via expression of an eGFP reporter gene under the control of an IFN-stimulated response element (ISRE) containing MxA promoter.; assay type: functional; conditions: 30 µM
# [8] = target: Shiga toxin 2 (Escherichia coli O157:H7) (UniProt P09385+P09386); experiment: E. coli 0.157:H7 Shiga Toxin SOP - stx2 screening assay; assay type: functional; conditions: 30 µM
# [9] = target: T5, Tyrosyl-tRNA synthetase, putative (Trypanosoma cruzi (strain CL Brener)) (UniProt Q4DSP6); experiment: Trypanosoma cruzi tyrosyl tRNA synthetase (TcYRS) _High Tyrosine SOP; assay type: functional; conditions: 30 µM; also: in the data most compounds retested in dose-response had high values
# T5 sequence (whole entry): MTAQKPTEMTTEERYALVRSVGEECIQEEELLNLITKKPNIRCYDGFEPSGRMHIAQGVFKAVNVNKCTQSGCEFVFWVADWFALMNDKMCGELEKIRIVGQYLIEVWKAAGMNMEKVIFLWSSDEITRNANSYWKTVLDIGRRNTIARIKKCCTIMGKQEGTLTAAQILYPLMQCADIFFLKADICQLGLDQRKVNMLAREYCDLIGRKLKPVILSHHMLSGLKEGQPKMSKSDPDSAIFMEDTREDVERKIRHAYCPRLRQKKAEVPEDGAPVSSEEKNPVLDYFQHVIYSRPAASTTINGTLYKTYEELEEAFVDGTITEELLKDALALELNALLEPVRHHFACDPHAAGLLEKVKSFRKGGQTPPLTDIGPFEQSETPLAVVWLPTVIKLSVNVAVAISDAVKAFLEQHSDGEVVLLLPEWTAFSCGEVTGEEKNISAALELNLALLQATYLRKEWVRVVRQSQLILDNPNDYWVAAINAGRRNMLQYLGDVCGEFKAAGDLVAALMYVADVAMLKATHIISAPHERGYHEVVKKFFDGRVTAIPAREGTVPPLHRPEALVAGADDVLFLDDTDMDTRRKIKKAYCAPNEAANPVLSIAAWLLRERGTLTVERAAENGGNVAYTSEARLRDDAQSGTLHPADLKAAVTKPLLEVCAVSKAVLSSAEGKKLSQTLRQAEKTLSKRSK
# [10] = target: T5, Tyrosyl-tRNA synthetase, putative (Trypanosoma cruzi (strain CL Brener)); experiment: Trypanosoma cruzi tyrosyl tRNA synthetase (TcYRS) SOP; assay type: functional; conditions: 30 µM
# [11] = target: Chromo domain-containing protein 1 (Saccharomyces cerevisiae (strain ATCC 204508 / S288c) (Baker's yeast)) (UniProt P32657); experiment: ScCHD-1 Enzyme Inhibition Assay; assay type: functional; conditions: 30 µM; also: in the data most compounds retested in dose-response had high values
# Chain of Chromo domain-containing protein 1 (Saccharomyces cerevisiae (strain ATCC 204508 / S288c) (Baker's yeast)) (P32657 whole entry, the tested form may be a part): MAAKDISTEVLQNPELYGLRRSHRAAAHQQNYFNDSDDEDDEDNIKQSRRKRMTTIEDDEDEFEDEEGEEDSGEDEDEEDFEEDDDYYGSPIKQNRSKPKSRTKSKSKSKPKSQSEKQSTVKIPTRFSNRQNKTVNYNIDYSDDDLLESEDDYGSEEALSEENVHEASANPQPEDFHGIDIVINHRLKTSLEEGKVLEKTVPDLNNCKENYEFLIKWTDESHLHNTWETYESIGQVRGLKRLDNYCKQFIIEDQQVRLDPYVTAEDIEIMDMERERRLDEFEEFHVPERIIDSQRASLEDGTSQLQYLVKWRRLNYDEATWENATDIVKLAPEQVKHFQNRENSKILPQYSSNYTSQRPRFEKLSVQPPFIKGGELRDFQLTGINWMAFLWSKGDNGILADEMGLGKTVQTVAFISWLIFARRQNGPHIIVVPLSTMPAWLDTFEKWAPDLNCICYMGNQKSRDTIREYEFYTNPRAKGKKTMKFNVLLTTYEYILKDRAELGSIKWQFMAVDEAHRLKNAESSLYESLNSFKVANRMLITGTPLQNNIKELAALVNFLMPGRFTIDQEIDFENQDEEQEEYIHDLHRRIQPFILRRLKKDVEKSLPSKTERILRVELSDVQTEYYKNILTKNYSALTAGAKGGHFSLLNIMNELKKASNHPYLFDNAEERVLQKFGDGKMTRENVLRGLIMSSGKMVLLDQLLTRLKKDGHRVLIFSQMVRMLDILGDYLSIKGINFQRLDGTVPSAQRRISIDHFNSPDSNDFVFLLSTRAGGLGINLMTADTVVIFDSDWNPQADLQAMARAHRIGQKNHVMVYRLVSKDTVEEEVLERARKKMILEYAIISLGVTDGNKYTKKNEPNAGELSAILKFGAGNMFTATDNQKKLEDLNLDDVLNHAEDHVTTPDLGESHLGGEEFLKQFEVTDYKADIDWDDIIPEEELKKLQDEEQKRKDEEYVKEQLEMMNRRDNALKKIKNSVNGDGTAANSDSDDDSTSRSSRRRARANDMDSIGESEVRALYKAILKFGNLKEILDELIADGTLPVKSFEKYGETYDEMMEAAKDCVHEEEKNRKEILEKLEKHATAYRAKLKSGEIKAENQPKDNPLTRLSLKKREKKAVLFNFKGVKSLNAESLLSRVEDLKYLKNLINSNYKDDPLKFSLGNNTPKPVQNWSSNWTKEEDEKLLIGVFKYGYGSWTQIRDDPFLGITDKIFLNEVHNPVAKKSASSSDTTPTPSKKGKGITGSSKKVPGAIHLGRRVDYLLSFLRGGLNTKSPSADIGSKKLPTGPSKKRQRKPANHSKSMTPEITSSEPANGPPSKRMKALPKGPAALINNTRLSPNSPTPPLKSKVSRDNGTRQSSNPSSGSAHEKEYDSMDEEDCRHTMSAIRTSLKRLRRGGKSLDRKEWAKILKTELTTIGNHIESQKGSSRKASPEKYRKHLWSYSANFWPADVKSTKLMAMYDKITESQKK
# Chain of Protein translocase subunit SecA (Escherichia coli (strain K12)) (P10408 whole entry): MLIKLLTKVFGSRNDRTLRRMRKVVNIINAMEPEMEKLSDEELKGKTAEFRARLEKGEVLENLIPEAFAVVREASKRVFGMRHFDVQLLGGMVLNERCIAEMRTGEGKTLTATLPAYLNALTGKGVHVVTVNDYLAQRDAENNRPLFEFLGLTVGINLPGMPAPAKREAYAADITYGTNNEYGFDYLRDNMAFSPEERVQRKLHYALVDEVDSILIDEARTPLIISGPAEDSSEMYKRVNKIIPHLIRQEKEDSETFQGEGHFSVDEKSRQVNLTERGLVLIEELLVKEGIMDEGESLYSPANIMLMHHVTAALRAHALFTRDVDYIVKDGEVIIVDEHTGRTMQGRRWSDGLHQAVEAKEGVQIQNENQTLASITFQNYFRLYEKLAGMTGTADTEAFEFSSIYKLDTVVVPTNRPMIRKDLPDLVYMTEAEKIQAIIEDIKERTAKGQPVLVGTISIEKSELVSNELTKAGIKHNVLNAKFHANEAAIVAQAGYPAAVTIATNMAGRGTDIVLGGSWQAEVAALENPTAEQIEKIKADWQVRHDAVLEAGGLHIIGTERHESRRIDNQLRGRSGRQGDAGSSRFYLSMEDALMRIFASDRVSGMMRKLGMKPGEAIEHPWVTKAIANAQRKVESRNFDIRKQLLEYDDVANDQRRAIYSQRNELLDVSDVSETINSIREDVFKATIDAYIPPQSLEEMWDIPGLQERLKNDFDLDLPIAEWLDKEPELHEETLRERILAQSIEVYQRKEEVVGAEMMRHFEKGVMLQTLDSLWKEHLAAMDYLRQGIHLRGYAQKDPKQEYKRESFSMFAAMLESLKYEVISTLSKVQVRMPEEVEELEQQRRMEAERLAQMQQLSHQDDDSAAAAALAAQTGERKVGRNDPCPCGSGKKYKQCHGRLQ
# Chain of Sialic acid-binding Ig-like lectin 9 (Homo sapiens) (Q9Y336 whole entry): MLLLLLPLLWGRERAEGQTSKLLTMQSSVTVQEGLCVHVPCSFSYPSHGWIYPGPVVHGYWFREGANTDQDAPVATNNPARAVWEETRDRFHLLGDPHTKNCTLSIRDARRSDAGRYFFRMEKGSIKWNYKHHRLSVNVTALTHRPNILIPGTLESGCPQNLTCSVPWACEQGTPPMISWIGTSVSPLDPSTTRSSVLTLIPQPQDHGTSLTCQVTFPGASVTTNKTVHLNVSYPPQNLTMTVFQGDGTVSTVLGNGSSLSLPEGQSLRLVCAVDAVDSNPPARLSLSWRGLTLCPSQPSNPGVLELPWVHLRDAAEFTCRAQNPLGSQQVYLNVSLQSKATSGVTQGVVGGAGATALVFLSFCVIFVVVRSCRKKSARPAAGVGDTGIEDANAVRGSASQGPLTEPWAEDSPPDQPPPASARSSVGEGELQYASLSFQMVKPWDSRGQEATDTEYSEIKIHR
Compound,Percent Effect [1] [%],Percent Effect [2] [%],Percent Effect [3] [%],Percent Effect [4] [%],Percent Effect [5] [%],Percent Effect (Trypanosoma cruzi) [%],Percent Effect [6] [%],Percent Effect [7] [%],Percent Effect (Homo sapiens) [%],Percent Effect [8] [%],Percent Effect [9] [%],Percent Effect [10] [%],Percent Effect [11] [%]
CC(Cn1cccn1)NCc1nc(-c2cccs2)no1 (centres undefined),-4.32,5.26,-3.4,-6.35,2.35,3.08,-2.88,5.67,-9.95,4.43,4.43,16.1,-2.61
Cc1noc(C)c1CN1CC[C@@H]2O[C@@H](COCC(C)C)CC[C@@H]21,-2.23,0,-1.08,1.3,5.58,-1.16,-49.3,2.22,8.8,2.31,2.08,2.5,1.48
COC[C@]12COC[C@H]1CN(Cc1cccnc1OC)C2,-3.99,9.33,-1.36,1.98,1.86,-4.32,-8.63,18.7,-3.88,-17.2,7.41,5.13,-3.25
Cn1cc(C(=O)N2CC[C@@H]3[C@@H]2CCN3Cc2cccnc2)cn1,-4.7,8.11,1.51,4.43,1.46,-2.83,0.955,17.7,-13.9,-2.5,3.24,12.8,0.704
Cc1n[nH]c2c1C(c1ccc(O)c(Cl)c1)SCC(=O)N2 (centres undefined),-3.6,4,-0.755,21.6,4.97,-3.73,-6.16,5.18,10.7,-29.6,9.52,15.4,-4.99
COc1ccc(CN2C[C@@H]3OCCN(c4ncccn4)[C@@H]3C2)cc1,1.18,0,3.34,11.4,2.48,-4.13,2.1,3.61,22.3,-20,1.06,-1.28,0.371
c1cncc(CN2CC[C@H]3O[C@@H](COCC4CC4)CC[C@H]32)c1,-2.96,-2.67,-5.28,10.2,2.62,-0.591,7.23,-2.38,8.64,-10.9,4.25,6.41,3.34
Cc1cccc(CN2C[C@H](NS(C)(=O)=O)[C@@H]3OCCC[C@@H]32)n1,-0.629,-5.33,-2.65,9.72,5.95,-4.83,-50,0.513,3.24,-15.5,1.04,-5,-2.83
Cc1noc(C)c1CN1C[C@H](OCC2CC2)[C@H]2OCCC[C@H]21,-4.83,8.11,-3.74,-3.37,5.64,0.293,4.71,8.84,-6.54,-3.9,7.53,11.1,-10.2
CNC(=O)c1ccc2c(c1)C1(CCN(CC(C)C)CC1)C(=O)N2,-7.23,5.41,3.94,-0.561,-0.632,-4.2,0.248,3.52,3.77,7.05,4.3,11.1,-2.94
Cc1ccccc1CC(C)NCc1c(C)nn(C)c1N1CCOCC1 (centres undefined),-3.17,-1.39,-4.34,-1.27,-1.05,5.93,-2.21,2.46,-20.6,16.3,3.16,2.56,102
Cc1cc(CN2CC[C@H]3C[C@H](C)O[C@@H]3C2)no1,-1.91,18.9,-4.38,-0.664,-1.18,3.23,5.41,9.96,17.4,-1.03,7.57,17.9,1.93
c1ccc(OC[C@]23COC[C@H]2CN(Cc2ccoc2)C3)nc1,-3.19,10.7,-2.04,-1.7,1.05,4.05,-57.9,12.1,-8.07,-23.7,3.12,17.5,-6.62
O=C(C1CC1)N1CCC2(CC1)OCCO2,-2.52,7.89,0.21,-0.0617,-9.69,-4.38,2.37,14.1,14.1,-6.13,0,10.4,-6.58
Cc1nc(N(C)C)nc2c1COCC21CCN(CC2CC2)C1 (centres undefined),-3.83,-8.11,3.96,-0.232,1.53,-5.86,1.25,7.18,4.17,-14.2,6.93,6.1,-5.03
c1cncc(N2CCCC3(CN(Cc4cccs4)CCO3)C2)c1 (centres undefined),-4.82,8.11,1.48,-14.4,-11.3,-4.2,-1.59,8.12,29.1,1.28,-1.08,5.13,-3.66
CN(CCc1ccc(F)cc1)Cc1nc2c(cnn2C)c(=O)[nH]1,-6.94,21.1,-1.46,-5.8,1.02,2.33,-6.47,14.5,2.88,14.7,10.3,23.5,-6.22
CC(C)c1nc(N2CCN3CCCC3C2)c2cnn(C)c2n1 (centres undefined),-0.588,8.22,4.74,-0.789,7.41,1.98,-6.79,8.82,-37.1,-16.2,8.33,16.1,-6.37
